Assay [1] addresses Acetylcholinesterase (Homo sapiens) (UniProt P22303). Description: Acetylcholinesterase (AChE) small molecule antagonists: colormetric cell-based qHTS assay (AID 1347395). Also: nearly all actives have a fitted effect of over 30% in size. Also: potency is read from the fitted curve at half-maximal effect. The method in brief:
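Neuroblastoma line SH-SY5Y supplied the enzyme; cells were preincubated with compound for 30 min at 37 C and 5% CO2. Acetylthiocholine with DTNB was then added for 90 min at 37 C, and thiocholine was measured by colour.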
In general terms: Quantitative high-throughput screening tests each substance at several concentrations.

Assay [2] shares this target. Description: Acetylcholinesterase (AChE) small molecule antagonists: enzyme-based qHTS assay (AID 1347397). Also: nearly all actives have a fitted effect of over 55% in size. Also: potency is read from the fitted curve at half-maximal effect. The note with it: Potency: AChE enzyme activity inhibition; outcome: AChE enzyme activity inhibition. Summed up: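 Colorimetric DTNB readout of acetylthiocholine hydrolysis, 10 min at room temperature, after 30 min room-temperature exposure of 50 mU/mL recombinant human enzyme to compound; DMSO vehicle control.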

The target is the same in assay [3]. Kind of assay: Acetylcholinesterase (AChE) small molecule antagonists: fluorescence cell-based qHTS assay (AID 1347398). Also: nearly all actives have a fitted effect of over 50% in size. Also: potency is read from the fitted curve at half-maximal effect. The note with it: Potency: AChE activity; outcome: AChE activity. The method in brief:
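Cellular AChE activity read as thiocholine from acetylthiocholine hydrolysis, detected by Thiolite Green fluorescence at 490/520 nm after 40 min at room temperature. Compounds were pre-incubated 30 min at 37 C on adherent SH-SY5Y cells.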

The target is the same in assay [4]. Kind of assay: Acetylcholinesterase (AChE) small molecule antagonists: enzyme-based qHTS assay with human liver microsomes (AID 1347399). Also: nearly all actives have a fitted effect of over 60% in size. The following applies: Potency: qHTS inhibition; outcome: qHTS inhibition. Summed up:
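Recombinant human AChE (50 mU/mL in the enzyme mix) and human liver microsomes (0.25 mg/mL final) were preincubated with compound and NADPH (0.25 mg/mL final) for 30 min at 37 C. Acetylthiocholine/DTNB was then added; thiocholine was read colorimetrically after 10 min at room temperature.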

Each structure is given as a SMILES string. “And” between values parts separate entries of the source, which are not always exact repeats. Identical values can stand only once. A number with no mark means an inactive call. Results filed as inconclusive are left out. The source made the active and inactive calls. Calls follow the shape of the full dose curve.
% is scaled to controls: 0 for no effect and ±100 for the full control effect.

Acetylcholinesterase (Homo sapiens), sequence (P22303 whole entry, looked up): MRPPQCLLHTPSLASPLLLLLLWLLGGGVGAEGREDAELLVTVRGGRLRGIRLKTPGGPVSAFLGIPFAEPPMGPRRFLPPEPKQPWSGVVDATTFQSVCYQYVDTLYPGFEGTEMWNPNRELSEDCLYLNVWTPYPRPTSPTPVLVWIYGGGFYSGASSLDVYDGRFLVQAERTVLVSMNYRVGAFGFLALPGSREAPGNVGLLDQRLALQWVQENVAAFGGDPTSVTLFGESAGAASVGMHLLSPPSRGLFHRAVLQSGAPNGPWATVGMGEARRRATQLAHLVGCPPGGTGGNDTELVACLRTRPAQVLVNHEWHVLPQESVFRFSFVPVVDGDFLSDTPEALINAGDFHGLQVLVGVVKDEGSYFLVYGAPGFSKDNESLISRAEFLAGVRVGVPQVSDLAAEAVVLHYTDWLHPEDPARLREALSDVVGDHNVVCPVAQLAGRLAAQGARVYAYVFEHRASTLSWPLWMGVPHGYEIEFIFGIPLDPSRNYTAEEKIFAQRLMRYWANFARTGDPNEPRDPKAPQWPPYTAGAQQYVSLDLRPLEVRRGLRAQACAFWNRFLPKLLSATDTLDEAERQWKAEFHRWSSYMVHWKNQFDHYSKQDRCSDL

With `CCCCS`, the Potency entry in assay [1], in assay [2], in assay [3] and in assay [4] was “inactive” throughout.

With `Oc1ccc(Cl)c2cccnc12`, the Potency entry in assay [1], in assay [2], in assay [3] and in assay [4] was “inactive” each time.

On to `CCN1CN(CC)CN(CC)C1`, for which the Potency result in assay [1], in assay [2], in assay [3] and in assay [4] was “inactive” in each case.

In the case of `O=C1CCc2ccccc2O1`, the Potency entry in assay [1], in assay [2], in assay [3] and in assay [4] was “inactive” in each case.

Consider `COCCCN`, for which the Potency result in assay [1], in assay [2], in assay [3] and in assay [4] was “inactive” in each case.

With `CC(C)(c1cc(Br)c(O)c(Br)c1)c1cc(Br)c(O)c(Br)c1`, the Potency result in assay [1], in assay [3] and in assay [4] was “inactive” throughout. Besides, the Potency in assay [2] was 39.8 µM (active) and 70.8 µM (active) and 67.2 µM (active).

On to `CCCCOC(=O)c1ccc(N)cc1`, for which the Potency entry in assay [1], in assay [2], in assay [3] and in assay [4] was “inactive” each time.

For the compound `CC(=O)CCC(C)C`, the Potency result in assay [1], in assay [2], in assay [3] and in assay [4] was “inactive” throughout.

For the compound `CCCCOCCOC(=O)c1ccccc1C(=O)OCCOCCCC`, the Potency result in assay [1], in assay [2], in assay [3] and in assay [4] was “inactive” each time.

Consider `CCN(CC)c1ccc(C=O)c(O)c1`, for which the Potency in assay [1] is 39.9 µM (active); in assay [3] it was 35.6 µM (active). For the same compound, the Potency entry in assay [2] and in assay [4] was “inactive” in each case.

`CN1CCC(=C2c3ccccc3C=Cc3ccccc32)CC1`: the Potency entry in assay [1], in assay [2], in assay [3] and in assay [4] was “inactive” throughout.

As to `CCC[C@H](N[C@@H](C)C(=O)N1[C@H](C(=O)O)C[C@@H]2CCCC[C@@H]21)C(=O)OCC`, the Potency entry in assay [1], in assay [2], in assay [3] and in assay [4] was “inactive” throughout.

On to `CCN1CCC[C@H]1CNC(=O)c1c(O)c(Cl)cc(Cl)c1OC`, for which the Potency result in assay [1], in assay [2], in assay [3] and in assay [4] was “inactive” throughout.

Turning to `CCO[Si](OCC)(OCC)c1ccccc1`, the Potency entry in assay [1], in assay [2], in assay [3] and in assay [4] was “inactive” each time.

For `CN(C)Cc1ccccc1O`, the Potency entry in assay [1], in assay [2], in assay [3] and in assay [4] was “inactive” throughout.

Consider `CCCCCCCC(=O)O`, for which the Potency result in assay [1], in assay [2], in assay [3] and in assay [4] was “inactive” each time.

Consider `CSCC[C@H](NC(=O)[C@H](Cc1c[nH]c2ccccc12)NC(=O)CCNC(=O)OC(C)(C)C)C(=O)N[C@@H](CC(=O)O)C(=O)N[C@@H](Cc1ccccc1)C(N)=O`, for which the Potency result in assay [1], in assay [2], in assay [3] and in assay [4] was “inactive” each time.

With `CCN(CC)CCOC(=O)C1(C2CCCCC2)CCCCC1`, the Potency entry in assay [1], in assay [2], in assay [3] and in assay [4] was “inactive” throughout.

Regarding `NC(=O)c1nc(-c2cccc(-c3cc(F)ccc3OCC(F)(F)C(F)(F)F)c2)n[nH]1`, the Potency result in assay [1], in assay [2], in assay [3] and in assay [4] was “inactive” in each case.

`CCCCCCCCCCCCI`: the Potency result in assay [1], in assay [2], in assay [3] and in assay [4] was “inactive” in each case.

Turning to `CCCCCCCCCCCCC(=O)O`, the Potency entry in assay [1], in assay [2], in assay [3] and in assay [4] was “inactive” each time.

Regarding `NC(CCC(=O)O)C(=O)O` (stereo not given), the Potency result in assay [1], in assay [2], in assay [3] and in assay [4] was “inactive” throughout.

With `O=C(CCCCCCCCc1cccnc1)N1CCC(C=C(c2ccccc2)c2ccccc2)CC1`, the Potency result in assay [1], in assay [2], in assay [3] and in assay [4] was “inactive” throughout.

Consider `NCC(=O)CCC(=O)O`, for which the Potency entry in assay [1], in assay [2], in assay [3] and in assay [4] was “inactive” throughout.

Turning to `CC(=O)NS(=O)(=O)c1ccc(N)cc1`, the Potency result in assay [1], in assay [2], in assay [3] and in assay [4] was “inactive” throughout.

For `c1ccc(CNc2ncnc3c2ncn3C2CCCCO2)cc1` (stereo not given), the Potency entry in assay [1], in assay [2], in assay [3] and in assay [4] was “inactive” throughout.

With `CCCCCCCCCCC`, the Potency result in assay [1], in assay [2], in assay [3] and in assay [4] was “inactive” each time.

Take `OC(CCN1CCCCC1)(c1ccccc1)c1ccccc1`: the Potency entry in assay [1], in assay [2], in assay [3] and in assay [4] was “inactive” throughout.

For the compound `CC(=O)Nc1ccc(N=Nc2cc(C)ccc2O)cc1`, the Potency entry in assay [1], in assay [3] and in assay [4] was “inactive” in each case. The Potency in assay [2] is 22.4 µM (active).

As for `NNc1nnc(NN)c2ccccc12`, the Potency entry in assay [1], in assay [2], in assay [3] and in assay [4] was “inactive” in each case.

Turning to `O=C1c2ccccc2C(=O)c2c(O)ccc(O)c21`, the Potency result in assay [1], in assay [2], in assay [3] and in assay [4] was “inactive” throughout.

`Cn1c(N)nc2nc[nH]c2c1=O`: the Potency entry in assay [1], in assay [2], in assay [3] and in assay [4] was “inactive” throughout.

On to `CC(=O)Nc1ccc(N)cc1`, for which the Potency result in assay [1], in assay [2], in assay [3] and in assay [4] was “inactive” throughout.

Consider `C=C1CC[C@H](O)C/C1=C\C=C1/CCC[C@]2(C)[C@@H]([C@H](C)CCCC(C)C)CC[C@@H]12`, for which the Potency result in assay [1], in assay [2], in assay [3] and in assay [4] was “inactive” each time.

For the compound `CCCCCCCCCCN`, the Potency entry in assay [1], in assay [2], in assay [3] and in assay [4] was “inactive” each time.

As for `Nc1nc(N)c2nc(-c3ccccc3)c(N)nc2n1`, the Potency entry in assay [1], in assay [2], in assay [3] and in assay [4] was “inactive” throughout.

As for `N[C@@H](CCC(=O)O)C(=O)O`, the Potency result in assay [1], in assay [2], in assay [3] and in assay [4] was “inactive” throughout.

Regarding `CCN1CCN(c2cc(-c3ccc(F)cc3)c3c(n2)CCCCCC3)CC1`, in assay [1], the activity, negative = inhibition is 2.78% [at 23.6 µM]. The results for the activity change, negative = inhibition in assay [2], in assay [3] and in assay [4] were 1.01% [at 23.6 µM], 7.25% [at 23.8 µM] and -1.12% [at 23.6 µM], respectively.

For `CCOC(=O)O[C@H](C)OC(=O)c1ccc2c(c1)cc(C(=O)NC1CCN(C(C)C)CC1)n2Cc1cc(-c2ccc(Cl)s2)on1`, the Potency entry in assay [1], in assay [2] and in assay [4] was “inactive” in each case. In addition, the Potency in assay [3] is 41.8 µM (active).

As to `Cc1ccc(Cl)c(N)c1Cl`, the Potency entry in assay [1], in assay [2], in assay [3] and in assay [4] was “inactive” each time.

With `OC1C(O)C(O)C(O)C(O)C1O` (stereo not given), the Potency entry in assay [1], in assay [2], in assay [3] and in assay [4] was “inactive” each time.

With `C=C(C#N)C(=O)OCC`, the Potency entry in assay [1], in assay [2], in assay [3] and in assay [4] was “inactive” in each case.

Regarding `NC[C@H]1O[C@H](O[C@H]2[C@H](O[C@@H]3O[C@H](CO)[C@@H](O)[C@H]3O)C(O)[C@H](N)C[C@@H]2N)[C@H](N)[C@@H](O)[C@@H]1O` (stereo not given in full), the activity, negative = inhibition in assay [1] was -1.41% [at 10.5 µM]. Moreover, the activity change, negative = inhibition in assay [2] was 0.757% [at 10.5 µM]; in assay [3] it was 8.04% [at 10.5 µM]; in assay [4] it was -2.19% [at 10.5 µM].

On to `CC(CO)(CO)C(=O)O`, for which the Potency result in assay [1], in assay [2], in assay [3] and in assay [4] was “inactive” throughout.

Regarding `CC(C)(Oc1ccc(Cl)cc1)C(=O)O`, the Potency entry in assay [1], in assay [2], in assay [3] and in assay [4] was “inactive” in each case.

Take `CCCCC(CC)COP(=O)(O)OCC(CC)CCCC` (stereo not given): the Potency entry in assay [1], in assay [2], in assay [3] and in assay [4] was “inactive” throughout.

For the compound `CCc1ccccc1`, the Potency result in assay [1], in assay [2], in assay [3] and in assay [4] was “inactive” in each case.

`Cc1ccc(Cl)c(Nc2ccccc2C(=O)O)c1Cl`: the Potency result in assay [1], in assay [2], in assay [3] and in assay [4] was “inactive” throughout.

Regarding `Cc1cc(C)c(C)c(C)c1`, the Potency result in assay [1], in assay [2], in assay [3] and in assay [4] was “inactive” throughout.

As to `Cc1cc(N)n(-c2ccccc2)n1`, the Potency entry in assay [1], in assay [2], in assay [3] and in assay [4] was “inactive” throughout.

On to `C=CC(=O)OCC1CC2CC1C1CCC(COC(=O)C=C)C21` (stereo not given), for which the Potency entry in assay [1], in assay [2], in assay [3] and in assay [4] was “inactive” each time.

For `Cc1ccccc1N=C(N)Nc1ccccc1C`, the Potency entry in assay [1], in assay [2], in assay [3] and in assay [4] was “inactive” throughout.

In the case of `CCOc1ccc(N=Nc2ccc(/C=C/c3ccc(N=Nc4ccc(OCC)cc4)cc3S(=O)(=O)O)c(S(=O)(=O)O)c2)cc1`, the Potency result in assay [1], in assay [2], in assay [3] and in assay [4] was “inactive” each time.

As for `CC(=O)Nc1ccc(CC(=O)O)cc1`, the Potency entry in assay [1], in assay [2], in assay [3] and in assay [4] was “inactive” throughout.

Consider `COc1ccccc1/C=C/C=O`, for which the Potency entry in assay [1], in assay [2], in assay [3] and in assay [4] was “inactive” in each case.

Regarding `NC(=O)COCCN1CCN(C(c2ccccc2)c2ccc(Cl)cc2)CC1` (stereo not given), the Potency result in assay [1], in assay [2], in assay [3] and in assay [4] was “inactive” each time.

Take `O=C1CCCCC1`: the Potency entry in assay [1], in assay [2], in assay [3] and in assay [4] was “inactive” each time.

Consider `Oc1cccc(O)c1`, for which the Potency result in assay [1], in assay [2], in assay [3] and in assay [4] was “inactive” throughout.

Take `CC(CCC(=O)O)(c1ccc(O)cc1)c1ccc(O)cc1`: the Potency result in assay [1], in assay [2], in assay [3] and in assay [4] was “inactive” in each case.

Turning to `O=C(O)C[C@H](O)C[C@H](O)/C=C/c1c(C2CC2)nc2ccccc2c1-c1ccc(F)cc1`, in assay [1], the activity, negative = inhibition is -0.67% [at 23.6 µM]. Also, the activity change, negative = inhibition in assay [2] is -2.86% [at 23.6 µM]; in assay [3], 8.09% [at 23.8 µM]; in assay [4], -1.12% [at 23.6 µM].

The values are drawn from PubChem BioAssay (Tox21).
